# Data taken from PubChem BioAssay (NCATS).
# Several values for one entry are separate records, joined by “and”; a condition that tells them apart may be missing. Equal values may be shown once. Results filed as inconclusive are left out. Entries that show only a call come without a potency. Unmarked numbers belong to inactive results. Activity calls are given as the source filed them. Calls follow the shape of the dose curve; as a rule, active = well fitted inhibition curve with a large enough effect; inconclusive = small, poorly fitted or top-dose-only effect; inactive = flat fitted curve, though single readings scatter.
# Assays:
# CRL-7250 = normal cell line; test: Cytotoxic Profiling of Annotated Libraries Using Quantitative High-Throughput Screening (AID 1296008); settings: Five cell lines viability, CellTiter-Glo ATP luminescence, 48-72 h; max response: active compounds read low
# Procedure, shortened: (§1)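 Cells exposed to compounds for 48 or 72 hr at 37 degrees Celsius. Viability read as ATP-coupled luminescence with CellTiter-Glo after 10 min at room temperature.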
# HEK293 = test: as above; settings: Five cell lines viability, CellTiter-Glo ATP luminescence, 48-72 h; max response: active compounds read low
# Procedure, shortened: as §1
# HaCat [1] = test: as above; settings: Five cell lines viability, CellTiter-Glo ATP luminescence, 48-72 h; max response: active compounds read low
# Procedure, shortened: as §1
# KB-3-1 = test: as above; settings: Five cell lines viability, CellTiter-Glo ATP luminescence, 48-72 h; max response: active compounds read low
# Procedure, shortened: as §1
# NIH3T3 = test: as above; settings: Five cell lines viability, CellTiter-Glo ATP luminescence, 48-72 h; max response: active compounds read low
# Procedure, shortened: as §1
# HEK293T = test: qHTS assay to identify novel small-molecules to repurpose for Merkel cell carcinoma treatment (AID 1296009); settings: MCC and control cell lines, CellTiter-Glo viability, 72 h; at 44.8 µM (top of the series) unless noted
# Procedure, shortened: (§2)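 Cells were treated for 72 hr at 37 degree celsius with compounds in 8- or 11-point dose response. Viability was read by CellTiter-Glo luminescence, normalized to no-cell (cytotoxicity) and DMSO controls.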
# MCC-13 = test: as above; settings: MCC and control cell lines, CellTiter-Glo viability, 72 h; series mostly up to 46 µM
# Procedure, shortened: as §2
# MCC-26 = test: as above; settings: MCC and control cell lines, CellTiter-Glo viability, 72 h; series mostly up to 46 µM
# Procedure, shortened: as §2
# P93_24 = test: qHTS profiling for inhibitors of Plasmodium falciparum proliferation (AID 504749); settings: P. falciparum in erythrocytes, SYBR Green DNA, 72 h; series mostly up to 28.7 µM
# Procedure, shortened: (§3)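 P. falciparum-infected erythrocytes (0.3% parasitemia, 2.5% hematocrit) incubated with compound 72 h at 37 C, 5% CO2. Parasite DNA detected by SYBR Green after lysis, overnight at room temperature; normalised to 0.29 uM artemisinin and DMSO.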
# P94_40 = test: as above; settings: P. falciparum in erythrocytes, SYBR Green DNA, 72 h; series mostly up to 28.7 µM
# Procedure, shortened: as §3
# PAD = test: as above; settings: P. falciparum in erythrocytes, SYBR Green DNA, 72 h; series mostly up to 28.7 µM
# Procedure, shortened: as §3
# PC15 = test: as above; settings: P. falciparum in erythrocytes, SYBR Green DNA, 72 h; series mostly up to 28.7 µM
# Procedure, shortened: as §3
# PC26 = test: as above; settings: P. falciparum in erythrocytes, SYBR Green DNA, 72 h; series mostly up to 28.7 µM
# Procedure, shortened: as §3
# PC49 = test: as above; settings: P. falciparum in erythrocytes, SYBR Green DNA, 72 h; series mostly up to 28.7 µM
# Procedure, shortened: as §3
# SC27B = test: as above; settings: P. falciparum in erythrocytes, SYBR Green DNA, 72 h; series mostly up to 28.7 µM
# Procedure, shortened: as §3
# TAB109 = test: as above; settings: P. falciparum in erythrocytes, SYBR Green DNA, 72 h; series mostly up to 28.7 µM
# Procedure, shortened: as §3
# TAB113 = test: as above; settings: P. falciparum in erythrocytes, SYBR Green DNA, 72 h; series mostly up to 28.7 µM
# Procedure, shortened: as §3
# TAB165 = test: as above; settings: P. falciparum in erythrocytes, SYBR Green DNA, 72 h; series mostly up to 28.7 µM
# Procedure, shortened: as §3
# W2 = test: as above; settings: P. falciparum in erythrocytes, SYBR Green DNA, 72 h; series mostly up to 28.7 µM
# Procedure, shortened: as §3
# HACAT [2] = test: qHTS assay to identify novel small-molecules to repurpose for Merkel cell carcinoma treatment (AID 1296009); settings: MCC and control cell lines, CellTiter-Glo viability, 72 h; at 44.8 µM (top of the series) unless noted
# Procedure, shortened: as §2
# Also: nearly all actives have a fitted effect of over 60% in size.
# Potency is read from the fitted curve at half-maximal effect.
compound,measurement,setting,value
Cc1ccc2c(n1)Oc1ccc(C(C)C(=O)OCC(=O)N(C)C)cc1C2 (stereo unspecified),max response,CRL-7250,4.34%
same,outcome,HEK293,inactive
same,max response,HaCat [1],0.244%
same,max response,KB-3-1,-21.6% and -9.27%
same,max response,NIH3T3,-8.07% and -9.75%
same,outcome,HEK293T,inactive
same,Potency,MCC-13,inactive
same,Potency,MCC-26,inactive
O=C(/C=C/c1ccccc1)NCCO,Potency,P93_24,inactive
same,Potency,P94_40,inactive
same,Potency,PAD,inactive
same,Potency,PC15,inactive
same,Potency,PC26,inactive
same,Potency,PC49,inactive
same,Potency,SC27B,inactive
same,Potency,TAB109,inactive
same,Potency,TAB113,inactive
same,Potency,TAB165,inactive
same,Potency,W2,inactive
same,outcome,CRL-7250,inactive
same,max response,HEK293,-1.9%
same,max response,HaCat [1],-18%
same,max response,KB-3-1,9.29%
same,max response,NIH3T3,3.14%
same,Potency,MCC-13,inactive
CN(C)c1ccc(C(=C2C=CC(=[N+](C)C)C=C2)c2ccccc2)cc1,Potency,P93_24,10000 nM (active)
same,Potency,PC49,inactive
same,Potency,SC27B,inactive
same,Potency,TAB109,12600 nM (active)
same,Potency,TAB165,5010 nM (active)
same,Potency,W2,1350 nM (active)
same,Potency,CRL-7250,84.1 nM (active)
same,Potency,HEK293,94.4 nM (active)
same,Potency,HaCat [1],266 nM (active)
same,max response,KB-3-1,-1.13%
same,Potency,NIH3T3,237 nM (active)
same,Potency,MCC-13,37.6 nM (active)
O=C(O)Cc1ccc2c(c1)C(=O)c1ccccc1CO2,outcome,CRL-7250,inactive
same,max response,HEK293,-3.93%
same,max response,HaCat [1],4.48%
same,outcome,NIH3T3,inactive
same,Potency,MCC-13,inactive
C=CCCCCCCCCC(=O)O,Potency,P93_24,inactive
same,Potency,P94_40,inactive
same,Potency,PAD,inactive
same,Potency,PC15,inactive
same,Potency,PC26,inactive
same,Potency,PC49,inactive
same,Potency,SC27B,inactive
same,Potency,TAB109,inactive
same,Potency,TAB113,inactive
same,Potency,TAB165,inactive
same,Potency,W2,inactive
same,max response,CRL-7250,3.74%
same,outcome,HEK293,inactive
same,max response,HaCat [1],0.628%
same,max response,KB-3-1,1.18%
same,max response,NIH3T3,0.287%
same,outcome,HEK293T,inactive
same,Potency,MCC-13,inactive
same,Potency,MCC-26,inactive
CC(C(=O)O)c1ccc(C(=O)c2ccccc2)s1 (stereo unspecified),outcome,CRL-7250,inactive
same,max response,HEK293,0.794%
same,outcome,HaCat [1],inactive
same,max response,KB-3-1,0.65%
same,outcome,HACAT [2],inactive
same,Potency,MCC-13,inactive
same,Potency,MCC-26,inactive
Cc1ccc(O)c(-n2nc3ccccc3n2)c1,Potency,P93_24,inactive
same,Potency,P94_40,inactive
same,Potency,PAD,inactive
same,Potency,PC15,inactive
same,Potency,PC26,inactive
same,Potency,PC49,inactive
same,Potency,SC27B,inactive
same,Potency,TAB109,inactive
same,Potency,TAB113,inactive
same,Potency,TAB165,inactive
same,Potency,W2,inactive
same,max response,CRL-7250,-18.8%
same,max response,HEK293,-9.47%
same,max response,HaCat [1],-23.9%
same,max response,KB-3-1,-10.3%
same,max response,NIH3T3,0.367%
same,Potency,MCC-13,inactive
same,Potency,MCC-26,inactive
